PubChem BioAssay
Unmarked numbers belong to inactive results. Entries that show only a call come without a potency. For some of these results: Potency and affinity values are given separately. The source made the active and inactive calls. Unless noted, the rule behind the calls is not given here.

Experiments:
[1] = antimalarial activity against Dd2 strain (AID 2302;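 active = growth inhibition above 50% at the single 2 µM test dose, taken to imply half-maximal potency below 2 µM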); conditions: P. falciparum Dd2 in RBCs, LDH growth readout, 72 h; at 2 µM; stronger effect = higher value
[2] = HepG2 cytotoxicity, primary screen, cytotoxicity control for P. falciparum antimalarial project, cell-based, ATP luminescence (AID 2303;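 active = inhibition above 50%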); conditions: HepG2 viability, 24-48 h, at 10 µM, stronger effect = higher value
[3] = biological target: L-lactate dehydrogenase (Plasmodium falciparum (isolate CDC / Honduras)) (UniProt Q27743); assay: PfLDH activity inhibition – cell lysate, 3D7 strain, counter-screen for P. falciparum growth inhibition project (AID 2304); conditions: P. falciparum 3D7 crude extract, LDH APAD/NBT absorbance; at 2 µM; stronger effect = higher value
Chain of L-lactate dehydrogenase (Plasmodium falciparum (isolate CDC / Honduras)) (Q27743 whole entry, looked up): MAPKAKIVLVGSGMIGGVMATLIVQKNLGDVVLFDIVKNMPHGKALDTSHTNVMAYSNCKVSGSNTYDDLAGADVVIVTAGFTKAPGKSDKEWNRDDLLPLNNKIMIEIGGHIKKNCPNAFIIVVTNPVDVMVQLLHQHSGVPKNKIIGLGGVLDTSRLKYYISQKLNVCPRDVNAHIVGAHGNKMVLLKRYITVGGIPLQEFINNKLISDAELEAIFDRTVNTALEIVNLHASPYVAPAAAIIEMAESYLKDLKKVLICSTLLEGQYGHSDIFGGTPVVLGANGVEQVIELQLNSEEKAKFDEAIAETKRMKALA

[4] = inhibition of 3D7 malaria parasite growth – strain 3D7 (AID 2306); conditions: P. falciparum 3D7 erythrocytic growth, LDH absorbance, 72 h; at 2 µM; stronger effect = higher value
[5] = biological target: Calcium-dependent protein kinase 1 (Plasmodium falciparum (isolate 3D7)) (UniProt P62344); assay: PfCDPK1 kinase inhibitors, biochemical, TCAMS library (AID 1159585; cut-off not given, nearly all actives have IC50 up to about 0.98 µM;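 note: inhibitors leave more ATP so luminescence rises with inhibition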); conditions: recombinant PfCDPK1, Kinase-Glo ATP depletion luminescence
Chain of Calcium-dependent protein kinase 1 (Plasmodium falciparum (isolate 3D7)) (P62344 whole entry, looked up): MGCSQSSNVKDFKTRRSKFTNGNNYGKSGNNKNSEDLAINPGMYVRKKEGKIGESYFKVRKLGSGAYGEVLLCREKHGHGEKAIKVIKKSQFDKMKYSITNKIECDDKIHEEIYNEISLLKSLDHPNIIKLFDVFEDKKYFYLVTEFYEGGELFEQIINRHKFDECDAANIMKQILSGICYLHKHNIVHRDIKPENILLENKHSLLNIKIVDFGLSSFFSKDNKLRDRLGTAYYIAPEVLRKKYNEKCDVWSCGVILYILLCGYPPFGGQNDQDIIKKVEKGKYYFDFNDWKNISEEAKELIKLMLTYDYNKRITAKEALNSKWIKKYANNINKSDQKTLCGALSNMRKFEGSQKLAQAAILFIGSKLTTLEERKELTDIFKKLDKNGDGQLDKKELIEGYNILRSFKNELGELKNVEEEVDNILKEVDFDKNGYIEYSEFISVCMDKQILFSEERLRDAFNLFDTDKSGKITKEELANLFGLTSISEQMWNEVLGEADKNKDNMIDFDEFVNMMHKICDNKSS

[6] = biological target: Plasmodium falciparum protein kinase 6 (PK6, PF3D7_1337100) (UniProt Q8IDW1); assay: PfPK6 kinase inhibitors, biochemical, TCAMS library (AID 1159586); conditions: recombinant PfPK6, Kinase-Glo ATP depletion luminescence
Chain of Plasmodium falciparum protein kinase 6 (PK6, PF3D7_1337100) (Q8IDW1 1-305): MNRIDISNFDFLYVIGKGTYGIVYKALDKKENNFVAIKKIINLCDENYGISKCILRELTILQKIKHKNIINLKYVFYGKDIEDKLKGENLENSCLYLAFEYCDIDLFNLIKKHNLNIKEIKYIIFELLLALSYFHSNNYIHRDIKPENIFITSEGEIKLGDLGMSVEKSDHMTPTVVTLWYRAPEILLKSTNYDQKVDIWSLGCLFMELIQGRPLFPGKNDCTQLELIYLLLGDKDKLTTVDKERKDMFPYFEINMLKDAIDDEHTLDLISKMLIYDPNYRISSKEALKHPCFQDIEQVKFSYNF

[7] = biological target: Protein kinase 7 (PK7), Plasmodium falciparum 3D7 (PF3D7_0213400) (UniProt Q7YTF7); assay: inhibition of Plasmodium PK7 catalytic activity – biochemical, TCAMS antimalarial set, Kinase-Glo luminescence (AID 1159587); conditions: recombinant PfPK7, Kinase-Glo ATP depletion luminescence
Chain of Protein kinase 7 (PK7), Plasmodium falciparum 3D7 (PF3D7_0213400) (Q7YTF7 1-343): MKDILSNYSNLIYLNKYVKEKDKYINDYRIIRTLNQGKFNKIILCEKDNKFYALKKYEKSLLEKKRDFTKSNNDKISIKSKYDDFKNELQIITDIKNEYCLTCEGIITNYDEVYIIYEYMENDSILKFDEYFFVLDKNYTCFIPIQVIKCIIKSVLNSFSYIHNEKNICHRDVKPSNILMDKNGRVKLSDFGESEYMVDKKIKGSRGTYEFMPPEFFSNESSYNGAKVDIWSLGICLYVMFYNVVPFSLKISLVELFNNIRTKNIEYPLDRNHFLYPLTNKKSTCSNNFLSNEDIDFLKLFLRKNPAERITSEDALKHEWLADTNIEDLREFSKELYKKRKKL

[8] = biological target: Calcium-dependent protein kinase 4 (Plasmodium falciparum (isolate 3D7)) (UniProt Q8IBS5); assay: PfCDPK4 kinase inhibitors, biochemical, TCAMS library (AID 1159588; cut-off not given, nearly all actives have IC50 up to about 0.91 µM); conditions: recombinant PfCDPK4, Kinase-Glo ATP depletion luminescence
Chain of Calcium-dependent protein kinase 4 (Plasmodium falciparum (isolate 3D7)) (Q8IBS5 whole entry, looked up): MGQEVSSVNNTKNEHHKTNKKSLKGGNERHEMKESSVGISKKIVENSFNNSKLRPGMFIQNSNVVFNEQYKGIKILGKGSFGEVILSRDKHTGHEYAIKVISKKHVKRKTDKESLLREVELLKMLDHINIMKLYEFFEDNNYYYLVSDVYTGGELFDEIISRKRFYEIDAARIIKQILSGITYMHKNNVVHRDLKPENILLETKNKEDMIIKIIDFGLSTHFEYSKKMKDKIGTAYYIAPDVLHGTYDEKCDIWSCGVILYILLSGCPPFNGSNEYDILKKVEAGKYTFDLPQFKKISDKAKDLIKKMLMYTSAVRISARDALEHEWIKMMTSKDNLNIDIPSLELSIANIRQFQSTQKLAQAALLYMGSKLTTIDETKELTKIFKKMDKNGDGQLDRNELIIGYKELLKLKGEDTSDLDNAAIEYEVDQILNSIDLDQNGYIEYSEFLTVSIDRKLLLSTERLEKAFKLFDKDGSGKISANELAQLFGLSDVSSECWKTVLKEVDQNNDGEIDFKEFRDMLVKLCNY

Structure (SMILES)	growth inhibition [1]	inhibition [2]	inhibition [3]	growth inhibition [4]	outcome [5]	outcome [6]	outcome [7]	outcome [8]
CN1CCN(Cc2ccc(-c3ccc4c(Nc5ccc(Oc6ccccc6)cc5)ccnc4c3)o2)CC1	99% (active)	23%	0%	99% (active)	inactive	inactive	inactive	inactive
COc1nc2c(CCN3CC[C@@H](NCc4cc(C#N)c5c(c4)CCO5)[C@@H](O)C3)ccnc2cc1F	35%	21%	-1%	92% (active)	inactive	inactive	inactive	inactive
CC(=O)N(C)c1cccc(C(=O)Nc2cccc(-c3cccc(-c4nc5c(C)cccc5[nH]4)c3)c2)c1	41%	15%	-9%	89% (active)	inactive	inactive	inactive	inactive
OCCOCn1cnc2cnc(N[C@H]3OC[C@H](O)[C@@H](O)[C@@H]3O)nc21	-2%	42%	0%	82% (active)	inactive	inactive	inactive	inactive
Cc1cc(NN=Cc2ccc(Cl)cc2)c2cc(C(F)(F)F)ccc2n1	32%	0%	-5%	91% (active)	inactive	inactive	inactive	inactive
COc1ccc(Cl)c(CC2c3cc(O)c(Cl)cc3CCN2C)c1 (stereo not given)	72% (active)	9%	-1%	98% (active)	inactive	inactive	inactive	inactive
CC(C)(C)COc1ccc2c(N)n[nH]c2c1	8%	31%	4%	90% (active)	inactive	inactive	inactive	inactive
COc1ccccc1NC(=O)Nc1cccc(-c2cccc(-c3nc4c(C)cccc4[nH]3)c2)c1	90% (active)	11%	-1%	101% (active)	inactive	inactive	inactive	inactive
COc1ccc(NC(=O)/C=C/c2ccccc2Cl)cc1OCCN1CCC(O)(c2ccc(Cl)c(C(F)(F)F)c2)CC1	9%	37%	-1%	101% (active)	inactive	inactive	inactive	inactive
CCCCN(CCCC)CCNC(=O)c1cccc(NC(=O)N2CCc3cc(SC)c(C(F)(F)F)cc32)c1	32%	15%	-1%	96% (active)	inactive	inactive	inactive	inactive
Nc1nccc2ccc(-c3cccc(OCc4ccccc4)c3)cc12	81% (active)	47%	5%	101% (active)	inactive	inactive	inactive	inactive
CC1=C(C(=O)OCCOCc2ccccc2)C(c2ccccc2C(F)(F)F)C(C(=O)OCCOCc2ccccc2)=C(C)N1	87% (active)	-7%	3%	89% (active)	inactive	inactive	inactive	inactive
CCCCCCCN(CCCCCCC)CCNc1cc(C)nc2ccccc12	31%	39%	-2%	89% (active)	inactive	inactive	inactive	inactive
c1cc(CN2CCN(c3ccncc3)CC2)cc(-c2ccc(-c3nc4ccccc4[nH]3)s2)c1	100% (active)	59% (active)	-2%	102% (active)	inactive	inactive	inactive	inactive
CCOc1ccc(CCCON2C(N)=NC(N)=NC2(C)C)cc1	93% (active)	65% (active)	0%	93% (active)	inactive	inactive	inactive	inactive
O=C(NC1CCN(Cc2ccccc2O)C1)c1cccc(C(F)(F)F)c1 (stereo not given)	62% (active)	-4%	4%	98% (active)	inactive	inactive	inactive	inactive
N[C@@H](CCNCc1ccc(-c2cccnc2)cc1)Cc1ccc(F)c(F)c1	57% (active)	45%	2%	98% (active)	inactive	inactive	inactive	inactive
Cc1cccc2[nH]c(-c3cccc(-c4cccc(NC(=O)Nc5ccc(Cl)c(Cl)c5)c4)c3)nc12	96% (active)	24%	1%	101% (active)	inactive	inactive	inactive	inactive
COc1cc2nc(NCCN3CCOCC3)n3nc(-c4ccccc4)nc3c2cc1OC	98% (active)	15%	-3%	96% (active)	inactive	inactive	inactive	inactive
COc1ccc(NC(=O)c2ccc(-c3cc(NC(=O)c4ccnc(N5CCCC5)c4)ccc3C)s2)cc1N1CCN(C)CC1	100% (active)	15%	6%	100% (active)	inactive	inactive	inactive	inactive
